Compound activity as filed in PubChem BioAssay.
RAM network inh: inhibitors of the yeast RAM network, primary screen, dse1pr::URA3 reporter, 5-FOA selection | inhibition, % at 50 µM | S. cerevisiae dse1pr::URA3 reporter, 5-FOA growth OD615, 2 d; analog-sensitive cbk1-as2 kinase mutant strain | actives 1.8% (n = 190,000) | AID 868, 2007;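 active means inhibition above a set limit, 3 SD over mean compound inhibition, cut at about 8.4% in these data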;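 further: 0% = DMSO-only wells with no growth and 100% = 10 µM 1-NA-PP1 full growth; inhibition rescues growth on 5-FOA so higher OD means more RAM inhibition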
L major viab: Leishmania major promastigote growth inhibition, primary screen. Leishmania major promastigotes, resazurin fluorescence viability. inhibition, % at 10 µM. actives 9% (n = 200,000). AID 1063, 2008; in the data active means inhibition above about 50%;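 further: promastigotes grown with compound for 44 hours at 28 °C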
WT yeast gro inh: growth inhibition of WT strain, primary screen, mitochondrial fusion inhibitor project, WT and mutant strains, chemical genetic; mitochondrial fusion phenotypic screen; inhibition, % at 10 µM; actives 2.1% (n = 190,000); in the data active means inhibition above about 58%; tested in S. cerevisiae
CHOP inh: inhibitors of CHOP promoter induction, primary screen, cell-based, unfolded protein response, luciferase reporter; CHO-K1 CHOP-promoter luciferase, tunicamycin-induced, 15-18 h; inhibition, % at 10 µM; actives 3.8% (n = 220,000);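 active means compounds that reduced the stress-induced luciferase reporter signal by more than about 70% of percent inhibition, limit read from the data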;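 further: 0% = tunicamycin plus vehicle and 100% = wells without tunicamycin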
Starred values were filed as active, the others as inactive. A selection: hits, their analogues and other compounds. The true share with any hit is near 13%.

`O=P(CCO)(c1ccccc1)c1ccccc1` gave RAM network inh 0.9, L major viab -1.1, WT yeast gro inh 2.9 and CHOP inh 15.6.
`O=C(c1ccc(Br)o1)N1CCN(Cc2ccc3c(c2)OCO3)CC1` gave RAM network inh 0.3, L major viab 8.9, WT yeast gro inh 11.9 and CHOP inh 5.3.
For Oc1ccc(Cn2ccnc2)c2cccnc12 the results were RAM network inh 2.0, L major viab 99.1*, WT yeast gro inh -3.3 and CHOP inh -6.2.
For Cc1ccc2[nH]c(=O)c(C(c3nnnn3C3CCCC3)N(Cc3cccnc3)Cc3ccco3)cc2c1 (configuration not stated) the results were RAM network inh 2.0, L major viab 85.0*, WT yeast gro inh -3.6 and CHOP inh 15.8.
Screening Cc1ccc2nc(NC(=O)c3ccc(NS(=O)(=O)c4cccs4)cc3)sc2c1 returned RAM network inh 6.2, L major viab 15.2, WT yeast gro inh 8.7 and CHOP inh 29.4.
c1ccc(OCCCc2nc(-c3ccncc3)no2)cc1 was read as RAM network inh 0.7, L major viab -2.4, WT yeast gro inh -23.6 and CHOP inh 89.6*.
For COc1ccc(N2CCN(c3ncnc4c3cnn4-c3ccc(C)cc3C)CC2)cc1 the results were RAM network inh 6.5, L major viab 0.3, WT yeast gro inh -7.8 and CHOP inh 74.4*.
Screening CCS(=O)(=O)N1CCN(c2cc3c(cc2[N+](=O)[O-])n(C)c(=O)n3C)CC1 returned RAM network inh 4.3, L major viab 18.9, WT yeast gro inh 20.1 and CHOP inh 16.7.
For CC(C)c1ccc(NC(=O)C(c2ccccc2)N(Cc2ccco2)C(=O)CC2NC(=O)NC2=O)cc1 (configuration not stated) the results were RAM network inh 0.4, L major viab -1.9, WT yeast gro inh -11.0 and CHOP inh 4.0.
`COc1ccc(C(CNC(=O)c2cccc(Br)c2)N2CCCC2)cc1` (configuration not stated) gave RAM network inh 0.0, L major viab 53.5*, WT yeast gro inh -7.6 and CHOP inh 22.6.
For CCN1CCN(c2ncc3c(n2)CC(c2cc(OC)c(OC)c(OC)c2)CC3=O)CC1 (configuration not stated) the results were RAM network inh -0.9, L major viab 99.8* and WT yeast gro inh -0.1.
Screening COc1ccccc1NC(=O)c1cc2n(n1)C(C(F)(F)F)CC(c1ccc3c(c1)OCO3)N2 (configuration not stated) returned RAM network inh 4.4, L major viab 61.7*, WT yeast gro inh 3.6 and CHOP inh 87.9*.
`Cc1ccc(-n2nnnc2SCC(=O)Nc2sc(C)c(C)c2C#N)cc1C` gave RAM network inh 2.9, L major viab -2.4, WT yeast gro inh -3.9 and CHOP inh 83.2*.
CCn1cnc2sc(C(=O)Nc3ccccc3OC)c(C)c2c1=O was read as CHOP inh -1.1.
Screening CC(NC(=O)c1ccccc1)c1nc2ccccc2n1Cc1ccccc1F (configuration not stated) returned RAM network inh 1.1, L major viab 53.5*, WT yeast gro inh -5.1 and CHOP inh 22.3.
Screening COc1cccc(C(=O)N2CCN(CCCc3ccccc3)CC2)c1OC returned RAM network inh -0.4, L major viab 93.0* and CHOP inh 21.6.
`C=CCNC(=S)N/N=C/c1ccc(OCc2ccccc2Cl)cc1` gave RAM network inh 8.4, L major viab -2.8 and CHOP inh 92.3*.
Screening CN1CCN(NC(=O)c2cccc(C(F)(F)F)c2)CC1 returned CHOP inh -10.9.
`O=C(/C=C/c1ccccc1)Nc1cc(S(=O)(=O)N2CCOCC2)ccc1N1CCCC1` gave RAM network inh 2.9, L major viab -1.6, WT yeast gro inh -20.4 and CHOP inh 29.1.
`COc1ccc(CCNC(=O)C(=O)NCc2ccccn2)cc1` gave RAM network inh 3.4, L major viab -8.2, WT yeast gro inh 14.1 and CHOP inh -3.8.
Screening Clc1ccc(C(c2nnnn2C2CCCCC2)N(Cc2cccnc2)Cc2ccco2)cc1 (configuration not stated) returned RAM network inh 0.7, L major viab 99.9*, WT yeast gro inh 70.2* and CHOP inh 55.0.
For COc1ccc(OC)c(CNc2nc3ccccc3n2CCN2CCCCC2)c1 the results were RAM network inh 1.5, L major viab 67.4*, WT yeast gro inh -9.6 and CHOP inh 28.6.
CC1CN(c2ccc(NC(=S)NNCCC#N)cc2)CC(C)O1 (configuration not stated) was read as CHOP inh 18.9.
`Cc1ccc2c(CN3CCN(CCO)CC3)cc(=O)oc2c1C` gave RAM network inh -1.0, L major viab 54.9*, WT yeast gro inh 5.0 and CHOP inh -8.9.
CCCCN1CNC(=S)N(Cc2ccccc2)C1 was read as RAM network inh -0.2, L major viab -6.3, WT yeast gro inh 10.6 and CHOP inh -4.4.
Screening O=C(Nc1ccccc1)Nc1cccc(Cl)c1 returned RAM network inh 0.9, L major viab 5.8, WT yeast gro inh 17.0 and CHOP inh 95.0*.
O=C1c2ccccc2C2=Nc3ccccc3SC(c3cccc(F)c3)C12 (configuration not stated) was read as RAM network inh 4.2, L major viab 88.8*, WT yeast gro inh 84.2* and CHOP inh 74.4*.
`CN(C)CCNC(=O)c1ccc(Sc2ccc(Br)cc2)c([N+](=O)[O-])c1` gave RAM network inh 0.5, L major viab 100.4*, WT yeast gro inh 52.2 and CHOP inh -0.2.
`Cc1ccc(S(=O)(=O)Nc2c(C)nc3nc[nH]n3c2=O)c(C)c1` gave RAM network inh 1.1, L major viab -6.0, WT yeast gro inh -21.7 and CHOP inh -8.6.
CCOc1ccc(-n2c(=O)[nH]cc(C(=O)Nc3ccc(OC)c(OC)c3)c2=O)cc1 was read as RAM network inh 0.7, L major viab -6.1, WT yeast gro inh 2.9 and CHOP inh 5.4.
Cc1ccc2c(c1)Oc1ccccc1C=C2C(=O)O was read as RAM network inh -2.0, L major viab -3.8, WT yeast gro inh -6.7 and CHOP inh -12.7.
`Cc1ccc2nc(NC(=O)CC3Oc4ccccc4NC3=O)sc2c1` (configuration not stated) gave CHOP inh 42.4.
Cn1ncnc1SCc1cn2cccnc2n1 was read as RAM network inh 1.4, L major viab -0.2, WT yeast gro inh 11.7 and CHOP inh 8.0.
Screening Cc1ccc(NC(=O)c2cccc(OCc3c(C)noc3C)c2)cc1 returned RAM network inh 0.0, L major viab 82.7*, WT yeast gro inh -5.9 and CHOP inh -10.7.
Screening Cc1ccc(S(=O)(=O)N2CCOCC2)cc1C(=O)OCC(=O)N1CCc2ccccc2C1 returned RAM network inh 0.2, L major viab 23.1, WT yeast gro inh -4.3 and CHOP inh -8.2.
COc1ccc2c(Cl)c(C(=O)NCCCn3ccnc3)sc2c1 was read as RAM network inh -0.4, L major viab 100.5*, WT yeast gro inh -0.9 and CHOP inh 21.6.
`N#CC(=C=[N-])c1nc2ccccc2nc1-[n+]1cccc(NC(=O)c2cccs2)c1` gave CHOP inh -1.4.
